DT40 TDP1 CPT – qHTS for Inhibitors of human tyrosyl-DNA phosphodiesterase 1 (TDP1): qHTS in cells in presence of CPT; actives 12% (n = 420,000); chicken DT40 Tdp1-/-;hTDP1 cells + 20 nM CPT, ATP luminescence, 48 h; Potency, µM (series often up to 46.2 µM), for inactives: at the top dose activity change, negative = growth inhibition, hits mostly inhibitors; further: potency means the concentration at half of the fitted maximal effect; nearly all actives have a fitted effect of over 55% in size
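Cell growth measured by CellTiter-Glo luminescence after a minimum 48 h, 37 C compound exposure with 20 nM CPT in Tdp1-knockout DT40 cells stably expressing hTDP1, seeded 400/well; qHTS titration format.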
uPA generation – qHTS for Inhibitors of Cell Surface uPA Generation; cell surface uPA generation assay, qHTS; AID 540303, 2011; Potency, µM (doses to about 38.3 µM), inactives show at the highest dose activity change, negative = inhibition, usual class: inhibitors; actives 0.31% (n = 330,000); active means well fitted inhibition curve with a large enough effect; inconclusive means small, poorly fitted or top-dose-only effect; inactive means no such curve, though single readings can be large or run the other way; tested in mouse RAW 264.7 cells; further: potency means the concentration at half of the fitted maximal effect; nearly all actives have a fitted effect of over 55% in size
IL1B secr inh – qHTS for Inhibitors of Inflammasome Signaling: IL-1-beta AlphaLISA Primary Screen | THP-1 LPS/ATP IL-1B secretion, AlphaLISA, 16 h; hits give low values | activity change, % at 57.5 µM | actives 4.7% (n = 360,000) | AID 743279, 2014; in the data active means activity change below about -50%; inconclusive means mostly about -30% to -49%
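Secreted IL-1B measured by AlphaLISA bead assay after 16 h compound exposure of THP-1 cells; compounds (final up to 57.5 uM) added 1 h before LPS (250 ng/mL) and ATP (1.25 mM) stimulation; lower signal means less secretion.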
HT1080 IDH1KD tx – qHTS for induction of synthetic lethality in tumor cells producing 2HG: qHTS for the HT-1080-IDH1KD cell line | HT-1080 IDH1 knockdown viability, ATP luminescence, 48 h | actives 2% (n = 360,000) | Potency, µM (doses to about 46.1 µM), for the others: top-dose activity, negative = toxicity, hits mostly cytotoxic;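 further: potency means the concentration at half of the fitted maximal effect; 0% = DMSO wells and -100% = cell-free medium wells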
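IDH1KD HT-1080 cells, 750/well, RPMI + 5% FBS; compound pinned after 2 h settling; 48 h, 37 °C; CellTiter-Glo luminescence; % activity normalised to DMSO and no-cell wells; curves fitted, classed by r2 and efficacy.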
DT40 TDP1 no CPT – qHTS for Inhibitors of human tyrosyl-DNA phosphodiesterase 1 (TDP1): qHTS in cells in absence of CPT | DT40 Tdp1-/- hTDP1 cells, no CPT, ATP luminescence, 48 h | actives 15% (n = 420,000) | AID 686978, 2013 | Potency, µM (highest dose often 46.2 µM), without a hit: at the highest dose activity change, negative = growth inhibition, actives largely listed as inhibitors; further: potency means the concentration at half of the fitted maximal effect; nearly all actives have a fitted effect of over 55% in size
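Cells were dispensed at 400 per well, compounds added by pin tool, plates incubated ≥48 hr at 37 °C, then CellTiter-Glo added for 30 min at room temperature before luminescence reading. Line: DT40 Tdp1-/- complemented with hTDP1; camptothecin omitted.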
HT1080NT lethal – qHTS for induction of synthetic lethality in tumor cells producing 2HG: qHTS for the HT-1080-NT fibrosarcoma cell line. actives 1.6% (n = 360,000). HT-1080-NT fibrosarcoma viability, CellTiter-Glo ATP luminescence, 48 h. Potency, µM (doses to about 46.1 µM), inactives show at the top dose activity, negative = less viability, most hits filed as cytotoxic;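 further: NT is the 2HG producing partner of a matched IDH1 knockdown line; potency means the concentration at half of the fitted maximal effect; 0% = DMSO-treated cells and -100% = media-only wells without cells; nearly all actives have a fitted effect of over 55% in size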
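Read-out is CellTiter-Glo luminescence after 10 minutes at room temperature, following 48 hours' compound treatment of HT-1080-NT cells (750 cells/well, RPMI, 5% FBS, 37 degrees C).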
An asterisk follows results filed as active; u = inconclusive; x = no result shown; [ ] = remark or other dose. Compounds with a hit are over-represented: about 19% of the library has one in this group of screens. Unless noted, the call rests on the fitted dose curve; in most records, active means well fitted curve in the direction sought with a large enough effect; inconclusive means small, poorly fitted or top-dose-only effect, or another doubt; inactive means no such curve, though single readings can be large; an effect the other way counts as inactive or inconclusive. Unless noted, on the % scale 0 is the no-effect control and ±100 the full control effect.

SMILES	DT40 TDP1 CPT	uPA generation	IL1B secr inh	HT1080 IDH1KD tx	DT40 TDP1 no CPT	HT1080NT lethal
CN(C)CCNc1nc2sc3c(c2c(=O)n1Cc1ccccc1)CCCCC3	u	-4%	-96*	-17%	u	-4%
O=C(Oc1ccccc1C(=O)Nc1ccccc1)c1ccccc1Br	18µM*	-16%	u	7.3µM*	21µM*	u
CCc1ccc(CN2CCC(n3nccc3NC(=O)c3ccccc3Cl)CC2)cc1	23µM*	0%	-50*	14%	u	0%
O=C(NCC(c1cccnc1)N1CCc2ccccc2C1)C(=O)Nc1cccc(Cl)c1 (stereo not drawn)	21µM*	x	x	x	18µM*	x
COc1cccc(OC)c1/C=C/C(=O)NC1CCCCC1	10%	8%	-17	0%	u	4%
N#CC(C#N)=Cc1cccn1-c1ccc(S(N)(=O)=O)cc1	-21%	-2%	u	-9%	u	-7%
O=[N+]([O-])c1ccccc1S(=O)(=O)N1CCN(Cc2ccc3c(c2)OCO3)CC1	1%	-5%	u	-10%	u	4%
CCCS(=O)(=O)c1c(S(=O)(=O)CCC)c2cc(CC)ccn2c1C(=O)c1ccc(Cl)cc1	15µM*	x	x	x	-26%	x
CS(=O)(=O)N1CCN(C(=O)NC23CC4CC(CC(C4)C2)C3)CC1	-2%	x	9	8%	4%	1%
Nc1ccc(Oc2ncccn2)cc1	u	-5%	2	0%	23µM*	0%
O=[N+]([O-])c1ccc(N/N=C/c2ccccc2O)cc1	13µM*	1%	-18	u	8.2µM*	-9%
CCOc1ccc(S(=O)(=O)N2CCN(C(=O)c3cc([N+](=O)[O-])ccc3N3CCOCC3)CC2)cc1	-15%	5%	-1	-1%	-2%	-1%[9.24 µM]
COc1ccc(C(=O)C2CCN(C(=S)NCCc3ccc(OC)c(OC)c3)CC2)cc1	16µM*	-3%	-10	-21%	12µM*	-4%
COc1ccc(NC(C)=O)cc1NC(=O)C1(c2cccs2)CCOCC1	-1%	x	x	x	15%	x
Cc1nc(Nc2ccc3c(c2)OCO3)c2oc3ccccc3c2n1	u	-9%	u	-20%	u	-14%
COc1ccc([N+](=O)[O-])cc1NC(=O)Nc1cccc(Cl)c1	12µM*	-6%	-19	-5%	9.2µM*	-20%
CCCCC(CC)C(=O)O (stereo not drawn)	-12%	1%	-19	-4%	-4%	-4%
CN(C)c1ccc(N=Cc2cccc3ccccc23)cc1	4.5µM*	x	x	x	4µM*	x
CCCCNC(=O)/C(C#N)=C/c1ccc(F)cc1F	u	1%	-90*	-15%	u	-8%
COC(=O)c1ccccc1NC(=S)NC(=O)COc1ccccc1Cl	3%	8%	0	0%	-6%	-7%
CC(=O)Nc1cccc(NC(=O)COc2ccccc2C)c1	12µM*	-5%	-5	-8%	-70%	0%
CCOc1ccc(CONS(=O)(=O)c2ccc(NC(C)=O)cc2)cc1Cl	u	1%	-9	-17%	9.2µM*	-7%
COC(=O)c1sccc1NC(=O)c1ccc(C(C)C)cc1	-14%	7%	7	0%	-16%	-18%
CCOc1cc(C2NC(=S)NC(C)=C2C(=O)Nc2ccc(OC)cc2)ccc1O (stereo not drawn)	u	13%	0	3%	5%	-5%
Cc1ccc(N2CCN(S(=O)(=O)c3cc(C(=O)Nc4cc(Cl)cc(Cl)c4)ccc3F)CC2C)cc1 (stereo not drawn)	u	x	x	x	16µM*	x
SMILES	DT40 TDP1 CPT	uPA generation	IL1B secr inh	HT1080 IDH1KD tx	DT40 TDP1 no CPT	HT1080NT lethal
CC1(C)Cc2c(ccc3ccccc23)C(c2cc3ccccc3oc2=O)=N1	u	-4%	-25	u	u	u
Cc1ccc2c(c1)C(=O)C(=O)N2Cc1ccc(Br)cc1	0.92µM*	4.5µM*	54	23µM*	0.65µM*	u
COc1cc(=O)n2c(c1C(=O)NC(C)c1ccco1)CCN(C(=O)c1ccnc(Cl)c1)CC2 (stereo not drawn)	15%[9.04 µM]	x	x	x	-2%	x
Fc1ccc(-c2nc3c4ccccc4ccn3c2Cc2ccccc2)cc1	-13%	x	21	-2%	u	4%
C=CCOC(=O)Nc1snnc1C	0%	-2%	-2	9%[9.24 µM]	2%	9%
Cc1sc(C(C2C(=O)CC(C)(C)CC2=O)C2C(=O)CC(C)(C)CC2=O)cc1[N+](=O)[O-]	u	-3%	-94*	-5%	23µM*	-17%
CCOc1ccc(C2CC(=O)NC(SC)=C2C#N)cc1 (stereo not drawn)	0%	-10%	-22	-1%	-7%	-2%
COc1ccc(/C=C/c2onc(C)c2S(=O)(=O)N2CCC(C(=O)N3CCCCCC3)CC2)cc1	u	-6%	u	-15%	u	-12%
Cc1ccc(S(=O)(=O)Nc2ccc3nc(-c4cccn4C)[nH]c3c2)cc1	u	3%	-50*	1%	u	7%
CCCN1C(=O)C(O)(CC(=O)c2cccc(OC)c2)c2ccccc21 (stereo not drawn)	4.1µM*	-10%	-7	9%	3.3µM*	0%
Cn1[nH]c(C(F)(F)F)cc1=O	-16%	15%	-10	-1%	4%	-3%
